# Results from PubChem BioAssay (EPA / NIEHS).
# A structure can be active in one record and inactive in another. Calls of active or inactive are those of the source. How the source made its calls: active means hit-call score of the fitted dose curve at least 0.9, where 1 is the maximum; inactive means score below 0.9.
# Assay: ATG_CRE_CIS: Attagene CIS-FACTORIAL HepG2 Assay for human cAMP Responsive Element (CRE) binding protein 3 (AID 2282926)
# Settings: HepG2 CRE cis-reporter, Attagene multiplexed mRNA; actives raise or lower the signal
# Protocol: ATG_CIS is a cell-based, multiplexed-readout assay that uses HepG2, a human liver cell line, with measurements taken at 24 hours after chemical dosing in a 24-well plate.ATG_CRE_CIS is one of 52 assay component(s) measured or calculated from the ATG_CIS assay. It is designed to make measurements of mRNA induction, a form of inducible reporter, as detected with fluorescence intensity signals by Reverse transcription polymerase chain reaction (RT-PCR) and Capillary electrophoresis technology.Data from the assay component ATG_CRE_CIS was analyzed into 1 assay endpoint. This assay endpoint, ATG_CRE_CIS, was analyzed with bidirectional fitting relative to DMSO as the negative control and baseline of activity. Using a type of inducible reporter, measures of mRNA for gain or loss-of-signal activity can be used to understand the reporter gene at the transcription factor-level as they relate to the gene CREB3. Furthermore, this assay endpoint can be referred to as a primary readout, because this assay has produced multiple assay endpoints where this one serves a reporter gene function. To generalize the intended target to other relatable targets, this assay endpoint is annotated to the dna binding intended target family, where the subfamily is basic leucine zipper.
# Human liver HepG2 cells are transiently transfected with multiple reporter transcription units (MRTUs) in 6-well plates using FuGene 6 reagent (Roche; 3 ml FuGene/1 mg DNA). The MRTU constructs are regulated by a cis-regulating element (promoter). […] A major difference between the CIS and TRANS system is that in CIS activities of endogenous TFs are measured, whereas the TRANS assay evaluates changes in activities of exogenous, chimeric NR-Gal4 proteins. […] At the end of 24 hour incubation, total RNA was isolated using TriZol reagent (Invitrogen). The isolated RNA is then reverse-transcribed using oligo(dT) primer and Mo-MLV reverse transcriptase (Invitrogen) with DNAse I (Ambion) treatment for 30 min. The one-tenth of the produced cDNA was amplified by PCR using Taq DNA polymerase (Invitrogen) and two reporter sequence-specific primers. The PCR products were fluorescently labeled by primer extension with 6-arboxyfluorescein (6-FAM) 5'-labeled reporter sequence-specific primer (2 min at 95 C, 20 s at 68 C and 10 min at 72 C) and these products were digested with 5U of HpaI (New England Biolabs) for 2h at 37 C. The fragments were purified using Qiaquick PCR columns (Qiagen), analyzed on an ABI 3130xL genetic analyzer (Applied Biosystems) with peak positions identified by using a set of X-rhodamine (ROX)-labeled MapMarker1000 molecular weight standards (BioVentures). The raw capillary electrophoresis data was processed using Attagraph software (Attagene).
Compound,outcome,AC50
CCCCCCCCCCCCCCCC[N+](C)(C)Cc1ccccc1,inactive,–
CCCCCCOC(=O)c1ccccc1,inactive,–
CC(Cc1ccc(O)c(O)c1)C(C)Cc1ccc(O)c(O)c1 (stereo not given),–,22.9 µM (active)
C#C[C@]1(O)CC[C@H]2[C@@H]3CCc4cc(OC)ccc4[C@H]3CC[C@@]21C,inactive,–
COC(OC(C)=O)c1ccccc1 (stereo not given),inactive,–
O=C(O)C(F)(OC(F)(F)C(F)(OC(F)(F)C(F)(F)C(F)(F)F)C(F)(F)F)C(F)(F)F (stereo not given),inactive,–
CCCCNc1ccccc1,inactive,–
CC(C)c1ccccc1N,inactive,–
OCCCC(F)(F)C(F)(F)C(F)(F)C(F)(F)C(F)(F)C(F)(F)C(F)(F)F,inactive,51.4 µM (active)
CCCCCCS,inactive,–
Nc1ccc(S(=O)(=O)Nc2nccs2)cc1,inactive,–
CS(C)(=O)=O,inactive,–
OCC(F)(F)C(F)(F)C(F)(F)C(F)F,inactive,–
CC/C=C\CCOC(=O)c1ccccc1,inactive,–
N=C(N)C(F)(F)C(F)(F)C(F)(F)C(F)(F)C(F)(F)C(F)(F)C(F)(F)F,inactive,–
C=CC(=O)OCC(F)(F)C(F)(F)C(F)(F)C(F)(F)C(F)(F)C(F)(F)C(F)(F)F,inactive,–
Nc1ccc(Oc2cccc(Oc3ccc(N)cc3)c2)cc1,–,145 µM (active)
CCCCOCCOCCOC(=O)CCCCC(=O)OCCOCCOCCCC,inactive,–
OCCCC(F)(F)C(F)(F)C(F)(F)F,inactive,–
CCN(CC)c1ccc2c(C)cc(=O)oc2c1,–,30.7 µM (active)

Compound,outcome,AC50
CCCCOc1ccc(N)cc1,inactive,–
O=S(=O)(OCC(F)F)C(F)(F)F,inactive,–
CCCCCCCCC(F)(F)C(F)(F)C(F)(F)C(F)(F)C(F)(F)C(F)(F)F,inactive,–
CCc1c(Br)c(Br)c(Br)c(Br)c1Br,inactive,–
FC1CC(F)(F)C(F)(F)C1(F)F (stereo not given),inactive,–
c1ccc(B(c2ccccc2)c2ccccc2)cc1,inactive,–
O=S(=O)(OCCOC(F)(F)F)C(F)(F)F,inactive,–
Cc1ccc(S(=O)(=O)OCC(F)(F)C(F)(F)C(F)(F)C(F)(F)C(F)(F)C(F)F)cc1,inactive,–
[Co],inactive,–
CC(C)(C)c1ccc(OC2CCCCC2O)cc1 (stereo not given),inactive,–
CCO[Si](CCC(F)(F)C(F)(F)C(F)(F)C(F)(F)C(F)(F)C(F)(F)F)(OCC)OCC,inactive,–
O=C(OCCOCCOCCOC(=O)c1ccccc1)c1ccccc1,inactive,–
O=C(O)C(F)(F)C(F)(F)C(F)(F)C(F)(F)C(F)(F)C(F)(F)C(F)(F)C(F)(F)C(F)(F)C(F)(F)C(F)(F)C(F)(F)C(F)(F)F,inactive,–
Nc1cc(Cl)c(N)c(Cl)c1,inactive,–
C=C(C)C(=O)OCC(F)(F)C(F)(F)C(F)(F)C(F)(F)C(F)(F)C(F)(F)C(F)(F)F,inactive,–
C=CC(=O)OCC(F)(F)C(F)(F)C(F)(F)C(F)(F)COC(=O)C=C,–,43.5 µM (active)
O=C(Cl)C(F)(F)C(F)(F)C(F)(F)C(F)(F)C(F)(F)C(F)(F)C(F)(F)C(F)(F)F,inactive,–
O[Si](c1ccccc1)(c1ccccc1)c1ccccc1,inactive,–
CCCCCCC(C)OC(=O)CCCCC(=O)OC(C)CCCCCC (stereo not given),inactive,–
